# An excerpt weighted towards active compounds, which were near 27% of everything screened.
# CYP2C9 activ – activators of human CYP2C9. activation factor at 5 µM. recombinant CYP2C9, luciferin-H conversion, luminescence; stronger effect = higher value; factor 1 = untreated enzyme, 0 = blocked. P11712. hit rate 1.4% among 96,000;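 active means activation factor of 2 or more for CYP2C9 at a 5 µM dose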;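 further: 0 = sulfaphenazole-blocked wells and 1 = vehicle-only wells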
# CYP2C9 inhib – inhibitors of human CYP2C9; CYP2C9 Supersomes, luciferin-H conversion, luminescence; inhibition, % at 5 µM; hit rate 20% among 96,000;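 active means blocking of liver enzyme CYP2C9 beyond about 50% at 5 µM, limit read from the data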
# CYP2C19 act – increases human CYP2C19 enzyme activity. P33261. recombinant CYP2C19, luciferin-H EGE luminescence; stronger effect = higher value; 0 = fully inhibited enzyme, 1 = untreated enzyme. activation factor at 5 µM. 96,000 tested, under 10 active;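 active means activation factor of at least 2 at 5 µM in the primary screen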;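 further: 0 = wells with 2.5 mM tranylcypromine and 1 = vehicle-only wells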
# Target sequence (P33261 whole entry, looked up): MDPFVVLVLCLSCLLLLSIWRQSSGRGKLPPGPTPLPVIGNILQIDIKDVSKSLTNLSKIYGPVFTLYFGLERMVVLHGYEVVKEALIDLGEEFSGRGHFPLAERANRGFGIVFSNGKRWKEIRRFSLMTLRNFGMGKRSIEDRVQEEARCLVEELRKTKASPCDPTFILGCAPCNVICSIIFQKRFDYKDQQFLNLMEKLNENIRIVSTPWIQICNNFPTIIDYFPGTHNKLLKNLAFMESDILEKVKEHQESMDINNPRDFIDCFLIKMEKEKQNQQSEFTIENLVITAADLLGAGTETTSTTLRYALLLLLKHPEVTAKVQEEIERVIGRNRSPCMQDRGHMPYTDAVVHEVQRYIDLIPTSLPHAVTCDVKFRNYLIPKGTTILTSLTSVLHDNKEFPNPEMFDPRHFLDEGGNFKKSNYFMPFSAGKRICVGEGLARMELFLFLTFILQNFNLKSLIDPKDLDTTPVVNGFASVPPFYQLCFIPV
# CYP2C19 inh – inhibitors of human CYP2C19. AID 778. P33261. CYP2C19 Supersomes, luciferin-H EGE luminescence, 30 min. inhibition, % at 5 µM. hit rate 21% among 96,000;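 active means CYP2C19 inhibition above a set limit at 5 µM in the primary screen, cut at about 50% in these data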;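 further: plate controls were negative control wells for no effect and 2.5 mM tranylcypromine positive control for full effect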
# EphB4 antag – EphB4-ephrin-B2 interaction antagonism; P54760; EphB4 LBD / TNYL-RAW-Alexa532 peptide, fluorescence polarization; inhibition, % at 7 µM; hit rate 0.15% among 97,000; AID 720;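 active means inhibition above the screen-wide mean inhibition plus 3 SD, cut at about 15% in these data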;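 further: 0% = DMSO wells and 100% = excess unlabeled TNYL-RAW peptide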
# An asterisk follows results filed as active; . = no result given.
SMILES,CYP2C9 activ,CYP2C9 inhib,CYP2C19 act,CYP2C19 inh,EphB4 antag
O=C(COC(=O)c1cccc(NC(=O)c2ccco2)c1)c1ccc(Br)cc1,2.3*,-134.0,0.9,11.3,-0.6
Cc1ccc(NC(=O)COn2nnc3ccc(S(=O)(=O)N(C)C)cc32)cc1F,0,97.5*,0.1,88.7*,4.2
CC(C)(C)c1ccc(S(=O)(=O)N2CCN(CCC#N)CC2)cc1,1.4,-38.1,0.5,50.0*,.
COc1ccc(-c2noc(C(C)n3nc(C)c([N+](=O)[O-])c3C)n2)cc1OC (configuration not stated),0.4,59.0*,0.8,24.7,0.2
Cc1nc2n(n1)C(c1ccccc1)C1=C(CC(c3ccco3)CC1=O)N2 (configuration not stated),1,-0.4,1,-4.6,-1.1
O=C(O)c1cc(NCc2ccccc2)ccc1N1CCOCC1,1.4,-41.3,0.8,15.1,2.0
CCOC(=O)CSc1nc2ccc(NC(C)=O)cc2s1,0.3,72.4*,0.4,56.7*,4.6
O=C1c2ccccc2C(=O)N1CCCC(=O)N1CCc2ccccc21,1.4,-40.8,0.7,27.5,-5.0
C#CCOC(=O)CCC(=O)NCCc1ccccc1,0.7,26.3,0.3,67.3*,.
CCN(CC)C(=O)c1sc(NC(=O)c2cc(-c3ccc(C)s3)nc3ccccc23)c(C(=O)OC)c1C,0.5,50.8*,1,-1.4,1.2
Fc1ccc(Cn2c(-c3cscn3)nc3ccccc32)c(Cl)c1,1.1,-6.9,1.1,-8.1,-0.8
CC(C)CCNC(=O)c1cccc(Cl)c1,0.7,27.9,0.4,58.0*,6.2
CC(C)NC(=S)NNC(=O)C12CC3CC(CC(C3)C1)C2,1.1,-7.2,0.9,6.4,4.3
COc1ccc(CN2C(=O)c3cccnc3C2Nc2cc(Cl)ccc2OC)cc1 (configuration not stated),0.5,48.0,0.4,62.6*,.
CC(C)(C)NC(=O)NC(=O)COC(=O)c1cc(=O)[nH]c2ccccc12,0.6,35.2,0.8,15.3,0.5
Cc1ccc(C2CC(c3cccc(Br)c3)Nc3nnnn32)cc1 (configuration not stated),0.7,34.7,0.5,51.4*,2.6
COc1cccc(NC(=O)c2nc3nc(C)cc(C(F)F)n3n2)c1,1,0.1,1,4.1,1.9
CCCOc1ccc(/C(O)=C2/C(=O)C(=O)N(CCOC)C2c2cccnc2)cc1 (configuration not stated),0.7,30.2,1,-4.5,0.7
Cc1snc(S(=O)(=O)/C(C#N)=N/Nc2cccc(C(F)(F)F)c2)c1C#N,0,99.3*,0.9,12.1,5.5
COc1ccc2nc(NC(=O)CSc3nnc(C)s3)sc2c1,1.1,-6.4,1,-1.4,3.0
CSc1nc2ccc(NC(=O)CSc3nnc(N)s3)cc2s1,0.3,70.7*,1,1.6,-5.9
COC(=O)c1cn(NC(=O)c2cc(OC)cc(OC)c2)c(=O)c2ccccc12,0.2,78.4*,0.8,15.0,-3.1
CN(C)c1ccc(C2OC(=O)C3(CCCC3)C(=O)C2(C)C)cc1 (configuration not stated),1.1,-8.0,0.8,15.6,1.3
CCC(C)NC(=O)CSc1nc2ccsc2c(=O)n1-c1ccc(OC)cc1 (configuration not stated),0.9,7.4,1,2.9,-4.6
Cc1c(NC(=O)CN2C(=O)c3cccc4cccc2c34)c(=O)n(-c2ccccc2)n1C,1,-2.4,1,1.0,5.2
SMILES,CYP2C9 activ,CYP2C9 inhib,CYP2C19 act,CYP2C19 inh,EphB4 antag
Cc1ccc(-n2c(SCC(=O)Nc3ccc4c(c3)OCCO4)nnc2-c2ccco2)cc1,1,-2.9,0.6,38.2,1.0
CCOC(=O)c1sc(NC(=O)CNC(=O)Cn2cnc3sc(C)c(C)c3c2=O)nc1C,0.6,37.0,0.8,15.1,1.6
Cc1cccc(N2CCN(C(=O)CCCOc3ccccc3)CC2)c1C,0.2,80.9*,0.3,74.7*,7.1
C=CCSc1nc2c(c(=O)[nH]c(=O)n2C)n1C(C)C,1.2,-24.9,1.2,-17.6,-8.2
COCCNC(=O)CC(c1ccccc1)c1ccccc1,0.6,36.0,0.5,52.0*,8.1
CN1/C(=C\C(=O)c2ccco2)c2ccccc2CC1(C)C,0.8,17.2,0.9,5.9,3.2
Cc1ccc(-c2[nH]nc3c2C(c2ccc(OC(=O)N4CCOCC4)cc2)C(C#N)=C(N)O3)cc1 (configuration not stated),0.6,36.0,0.6,39.8,2.8
O=C(COc1ccccc1F)c1ccc(O)cc1O,0.9,5.7,0.1,91.7*,-8.1
CCn1c(COc2ccc(=O)n(-c3ccccc3)n2)nnc1SCc1cccc(OC)c1,0.5,53.0*,0.8,16.7,-1.6
CC1(C)CC2CC(C)(CN2C(=O)Cc2ccccc2)C1 (configuration not stated),.,.,.,.,2.5
CCN=C1SC(C(=O)NCCc2ccccc2)CC(=O)N1CC (configuration not stated),1.3,-28.6,0.4,64.2*,-0.5
CCn1ncc(C2=NOC(C(=O)NCc3ccc(Cl)cc3)C2)c1C (configuration not stated),0.5,50.2*,0.3,66.5*,.
O=C(COc1ccc(F)c(Cl)c1)c1ccc[nH]1,0.9,12.5,0.3,74.3*,-3.0
O=C(C1CCCN(S(=O)(=O)c2cccs2)C1)N1CCN(C2CCCCC2)CC1 (configuration not stated),0.7,27.9,0.9,14.3,-3.4
Cc1ccc(-n2nnc3c(=O)n(Cc4cccc(C)c4)cnc32)cc1,0.6,39.4,0.7,29.4,1.2
COc1ccc(C(=O)Nc2ccccc2N2CCN(C(=O)C(C)C)CC2)cc1Cl,.,.,.,.,-11.0
Cn1c(=O)c2c(nc(NCCCN3CCOCC3)n2Cc2cccc(Cl)c2)n(C)c1=O,0.9,10.6,0.9,14.1,-1.2
COC(=O)c1ccccc1NC(=O)c1cc(-c2cccs2)on1,2*,-102.7,1,-1.8,2.7
Cc1ccc(C(=O)/C=C/Nc2ccccc2C(N)=O)cc1,1,-1.9,0.7,26.2,3.0
O=C1CC2C(CC(OC(=O)c3ccc(-c4ccccc4)cc3)C2CO)O1 (configuration not stated),0.3,71.8*,0.5,48.4,10.1
CCOC(=O)c1c(C)n(C)c2ccc(OCC(O)CN(CC)CC)cc12 (configuration not stated),1,-0.2,1.1,-9.4,-4.9
COc1ccc(N2CCN(C(=O)c3cc4c(-c5ccc(Cl)cc5)nn(C)c4s3)CC2)cc1,0.4,64.0*,0.8,23.4,-6.8
O=C(CSc1nc2c(cnn2-c2ccc(F)cc2)c(=O)[nH]1)N1CCCCC1,0.8,21.1,1.1,-6.0,1.5
O=C(CSc1ccc2nnc(-c3ccccn3)n2n1)N1CCN(c2ccccc2)CC1,1,-0.8,0.6,38.5,0.2
CSc1nc2cc(S(=O)(=O)N3CCOCC3)ccc2s1,0.4,62.7*,0,99.4*,-1.0
Cc1nnc(SCC(=O)N(Cc2ccccc2)C(C)C)n1-c1ccccc1,0.6,36.1,0.9,8.8,2.5
O=C(c1cccs1)c1coc2ccc(O)c(CN3CCOCC3)c12,0.3,73.0*,0.3,65.0*,7.2
